The record followed here is PMC4336329 (PLoS ONE, 2015).

Structures are written as SMILES. In all, about 310,000 compounds went through this assay and about 14,000 (4.5%) showed an effect of 50% or more. Effects have a minus sign here. Shown is part of a subset that was picked to be rich in strong results.
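Further: peak tail current of the secondary pulse compared with the same well before compound.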

The target of the assay is human ether-à-go-go-related gene (hERG) potassium channel (human, UniProt Q12809). Put plainly: primary screen, population patch clamp on CHO cells stably expressing hERG; higher = less effect of the substance.
Chain of human ether-à-go-go-related gene (hERG) potassium channel (Q12809 whole entry, looked up): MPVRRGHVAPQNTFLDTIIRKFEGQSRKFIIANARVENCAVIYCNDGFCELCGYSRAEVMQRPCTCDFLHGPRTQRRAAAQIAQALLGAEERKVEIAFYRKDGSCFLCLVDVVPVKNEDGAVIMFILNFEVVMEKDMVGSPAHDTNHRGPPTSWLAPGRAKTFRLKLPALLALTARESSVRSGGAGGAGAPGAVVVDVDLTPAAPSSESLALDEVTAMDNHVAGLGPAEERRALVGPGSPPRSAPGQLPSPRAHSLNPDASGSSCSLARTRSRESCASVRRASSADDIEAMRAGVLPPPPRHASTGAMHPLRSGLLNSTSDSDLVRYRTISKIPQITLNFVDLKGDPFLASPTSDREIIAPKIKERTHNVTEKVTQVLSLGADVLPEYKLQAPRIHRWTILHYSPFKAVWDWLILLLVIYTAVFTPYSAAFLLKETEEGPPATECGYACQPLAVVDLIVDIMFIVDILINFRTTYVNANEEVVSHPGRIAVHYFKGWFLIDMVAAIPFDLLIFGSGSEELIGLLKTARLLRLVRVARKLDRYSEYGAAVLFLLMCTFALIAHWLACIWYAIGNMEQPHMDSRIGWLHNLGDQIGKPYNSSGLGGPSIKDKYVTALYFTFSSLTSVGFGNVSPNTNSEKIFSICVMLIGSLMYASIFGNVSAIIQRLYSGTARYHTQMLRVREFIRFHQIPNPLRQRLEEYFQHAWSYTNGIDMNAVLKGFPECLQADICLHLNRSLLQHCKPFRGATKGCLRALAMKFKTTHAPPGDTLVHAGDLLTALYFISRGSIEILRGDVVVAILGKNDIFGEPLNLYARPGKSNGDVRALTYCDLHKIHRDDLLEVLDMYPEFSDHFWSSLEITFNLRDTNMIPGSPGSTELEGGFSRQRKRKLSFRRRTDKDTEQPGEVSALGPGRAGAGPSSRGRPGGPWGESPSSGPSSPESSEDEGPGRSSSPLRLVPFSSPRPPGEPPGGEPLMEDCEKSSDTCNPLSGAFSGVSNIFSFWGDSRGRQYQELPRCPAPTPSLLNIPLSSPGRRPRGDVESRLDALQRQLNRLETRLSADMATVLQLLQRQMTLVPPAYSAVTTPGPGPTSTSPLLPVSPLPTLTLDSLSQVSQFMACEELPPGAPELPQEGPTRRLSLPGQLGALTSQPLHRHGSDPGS
`COC(=O)c1ccccc1OCCCOc1ccc(C=O)cc1OC`: the “hERG current change (%, negative = inhibition) at 10uM” value is -4.02%.
For the molecule `O=C(c1ccc(-n2ccnc2)cc1)N1CCCC(CO)(Cc2cccc(Cl)c2)C1` (stereo not shown), the “hERG current change (%, negative = inhibition) at 10uM” value is reported as -60.4%.
For `Cn1c(-c2ccc(N)cc2)nc2ccccc21`, the “hERG current change (%, negative = inhibition) at 10uM” value came out at -3.42%.
Consider `Br.CCOC(=O)CN1C2=NCCCN2c2ccccc21`, for which the “hERG current change (%, negative = inhibition) at 10uM” value was 2.95%.
As for `Cc1ccccc1OCC(=O)NC(=S)Nc1ccc(N2CCOCC2)c(Cl)c1`, the “hERG current change (%, negative = inhibition) at 10uM” value is given as 15.3%.
`COc1ccc2c(C(=O)c3ccc(C)cc3)n(CCC(N)=O)[n+]([O-])c2c1`: the “hERG current change (%, negative = inhibition) at 10uM” value is recorded as -6.56%.
Then `COC(=O)c1c(N)sc(C(C)=O)c1C`, with 0.466%; and `CCc1nnc(NC(=O)C2CC(=O)N(CCc3ccc(F)cc3)C2)s1` (stereo not shown), with 4.54%; and `NC(=NC(=O)c1ccc(OCC(F)(F)F)nc1)c1ccc(Cl)cc1`, with 17.9%.
As to `COc1ccc(-c2cn3cc(C(F)(F)F)cc(Cl)c3n2)cc1`, the “hERG current change (%, negative = inhibition) at 10uM” value worked out at 9.73%.
With `C/C(=N\Nc1ccc(S(N)(=O)=O)cc1[N+](=O)[O-])c1cccs1`, the “hERG current change (%, negative = inhibition) at 10uM” value is 25.7%.
Then `Cc1ccc(C2CC(=O)Nc3c2ccc2ccccc32)cc1[N+](=O)[O-]` (stereo not shown), with 6.65%; and `CC(=O)c1ccc(NC(=O)c2ccc(COc3ccccc3[N+](=O)[O-])o2)cc1`, with -8.46%; and `Cc1ccc(OCC(=O)N2CCC3(CC2)CC(=O)c2ccccc2O3)cc1`, with -73.3%.
Then `CC(=O)N1CCN(c2ccccc2NC(=O)c2cccc3c(Cl)cccc23)CC1`, with -19.2%; and `Cc1ccc(S(=O)(=O)N2CCN(C(=O)Cc3ccccc3)CC2)cc1`, with -26.1%; and `CCOc1ccc(NC(=O)CCN2CCN(S(=O)(=O)c3ccc(OC)cc3)CC2)cc1`, with -28.8%.
For `CCNc1nc(NCC)nc(Oc2ccc(C(=O)OC)cc2)n1`, the “hERG current change (%, negative = inhibition) at 10uM” value came out at -5.78%.
Consider `COc1cccc(/C=C/C(=O)OCC(=O)c2c[nH]c3ccccc23)c1`, for which the “hERG current change (%, negative = inhibition) at 10uM” value was found to be 13%.
In the case of `Cc1cc(C)nc(OC(C(=O)O)C(OCC(C)C)(c2ccccc2)c2ccccc2)n1` (stereo not shown) it was 17.8%; in that of `CCOc1ccc(C(=O)CN2CCN(S(=O)(=O)c3ccc(F)cc3)CC2)cc1`, -63%.
With `Cl.NC(CO)C12CC3CC(CC(C3)C1)C2` (stereo not shown), the “hERG current change (%, negative = inhibition) at 10uM” value turned out to be 9.97%.
In the case of `Cn1c(O)c(C=NCCN2CCN(C(=O)c3ccccc3)CC2)c(=O)n(C)c1=O` it was -16.6%.
In the case of `CNc1oc(-c2ccc(Cl)cc2)nc1C#N` it was -4.17%; in that of `Br.N=c1n(CC(=O)c2ccc(Br)s2)c2ccccc2n1Cc1ccccc1`, -61.7%.
Take `COc1cccc(N2CC(C(=O)N3CCC4(CC3)CC(=O)c3ccccc3O4)CC2=O)c1` (stereo not shown): the “hERG current change (%, negative = inhibition) at 10uM” value was -53.5%.
Regarding `O=C(Nc1ccnn1C1CCN(Cc2cccc(OCCO)c2)CC1)c1cccc(F)c1`, the “hERG current change (%, negative = inhibition) at 10uM” value was -12.3%.
As to `CCc1noc(C)c1C(=O)N(CCCOC)c1c(N)n(Cc2ccccc2)c(=O)[nH]c1=O`, the “hERG current change (%, negative = inhibition) at 10uM” value is recorded as 27.3%.
For the molecule `O=C(c1ccc(-n2cncn2)c([N+](=O)[O-])c1)N1CCN(S(=O)(=O)c2ccc(Br)cc2)CC1`, the “hERG current change (%, negative = inhibition) at 10uM” value is on record as -67.5%.
Take `COc1ccccc1N1CCN(CCCNc2c(C)c(=O)n(C)c(=O)n2C)CC1`: the “hERG current change (%, negative = inhibition) at 10uM” value is reported as -5.42%.
In the case of `CCN1CCN(c2cc(C)c3cc(NC(=S)N4CCCC(C)C4)ccc3n2)CC1` (stereo not shown) it was -51.3%; in that of `O=C(CN1CCN(C(c2ccccc2)c2ccccc2)CC1)N1CCOCC1.O=C(O)C(=O)O`, -22.3%.
For `Clc1ccc(OCC#CCN2CCCCCC2)cc1.O=C(O)C(=O)O`, the “hERG current change (%, negative = inhibition) at 10uM” value was -34.7%.
Consider `Cc1ccc(S(=O)(=O)N2CCOCC2)cc1NC(=O)C(c1ccc(Cl)cc1)C(C)C` (stereo not shown), for which the “hERG current change (%, negative = inhibition) at 10uM” value is reported as 1.8%.
For `COc1ccc([C@H]2CC(=O)C=C(c3ccc(OC)nc3)C2)cc1`, the “hERG current change (%, negative = inhibition) at 10uM” value is recorded as 14.2%.
For the molecule `CC(C)(C)OC(=O)N1CCC(c2c(C(=O)N3CCN(C(=O)c4ccco4)CC3)cnn2-c2ccc(F)cc2)CC1`, the “hERG current change (%, negative = inhibition) at 10uM” value is listed as -14.8%.
Turning to `COc1cc(C2C(C#N)=C(N)Oc3cc(N(C)C)ccc32)cc2c1OCO2` (stereo not shown), the “hERG current change (%, negative = inhibition) at 10uM” value came out at -6.32%.
Consider `O=C(CNS(=O)(=O)c1ccccc1)NCC(=O)OCc1ccc(Cl)cc1`, for which the “hERG current change (%, negative = inhibition) at 10uM” value was 13.7%.
As to `CC1CCN(c2ccc(S(=O)(=O)NC3=NCCCCC3)cc2[N+](=O)[O-])CC1`, the “hERG current change (%, negative = inhibition) at 10uM” value was -11.2%.
For `CCCCn1c(O)c(N=Nc2ccccn2)c2ccccc21`, the “hERG current change (%, negative = inhibition) at 10uM” value is reported as 7.6%.
For `CCCCn1c(NC(=O)c2ccc(Br)o2)c(C(=O)OCC)c2nc3ccccc3nc21`, the “hERG current change (%, negative = inhibition) at 10uM” value is -53.8%.
Then `O=C(NCCN1CCN(Cc2ccccc2)CC1)Nc1cc(Cl)cc(Cl)c1`, with -75.2%.
Then `COc1cc(C(=O)OCC(=O)NC(=O)C2CCCCC2)ccc1OC(F)F`, with 15.8%; and `Cc1ccc2c(=O)cc(C(=O)NCCc3ccc(S(N)(=O)=O)cc3)oc2c1`, with 9.13%.
Regarding `COc1ccc(S(=O)(=O)N2CCCC(C(=O)NCCCn3ccnc3)C2)cc1OC` (stereo not shown), the “hERG current change (%, negative = inhibition) at 10uM” value is 7.83%.
Regarding `Cc1cc(C(=O)Nc2nnc(C3CCCCC3)s2)cs1`, the “hERG current change (%, negative = inhibition) at 10uM” value was -5.46%.
In the case of `CC1=NN(C(N)=S)C(=O)C1N=Nc1c(Br)cc(Br)cc1Br` (stereo not shown) it was -8.08%.
Take `CCN(CC(=O)Nc1ccc(N2CCOCC2)cc1)C(=O)Cc1ccccc1`: the “hERG current change (%, negative = inhibition) at 10uM” value is recorded as 3.76%.
For `Cc1ccc(OCCNC(=O)CCC(=O)N2CCOCC2)cc1`, the “hERG current change (%, negative = inhibition) at 10uM” value is listed as 15.9%.
In the case of `COc1ccccc1NS(=O)(=O)c1cccc(C(=O)NCC2(N(C)C)CCCCC2)c1` it was -22.2%.
Take `COc1cc(NC(=O)CN(c2cc(C)cc(C)c2)S(=O)(=O)c2c(C)[nH]c(=O)[nH]c2=O)cc(OC)c1`: the “hERG current change (%, negative = inhibition) at 10uM” value is -27.8%.
`C=C1CCN([C@@H](CC(C)C)C(=O)N2CCOCC2)S(=O)(=O)c2ccccc21`: the “hERG current change (%, negative = inhibition) at 10uM” value is reported as 13.3%.
On to `O=C(CN1CCC(c2nc3ccccc3s2)CC1)N1CCCCC1`, for which the “hERG current change (%, negative = inhibition) at 10uM” value amounted to -33.5%.
`CC(C)n1cnc2c(N(C)c3ccccc3)nc(N(CCN(C)C)Cc3ccccc3)nc21`: the “hERG current change (%, negative = inhibition) at 10uM” value is on record as -73.1%.
Take `Cc1ccc(CN(Cc2cc3cc(C)ccc3[nH]c2=O)C(=O)N2CCOCC2)cc1`: the “hERG current change (%, negative = inhibition) at 10uM” value is given as -13.2%.
